Hit rate of the full screen: of about 320,000 compounds, about 2,100 (0.66%) were called active. Another 53% or so got no clear call; they are omitted. Calls follow the shape of the dose curve; as a rule, active = well fitted inhibition curve with a large enough effect in the signal ratio, with a control signal flat (not every such curve was filed as active); inconclusive = small, poorly fitted or top-dose-only effect, or effect the other way, or a change in a side signal; inactive = flat fitted curve, though single readings scatter; the % refers to the signal ratio. The list comes from a sample in which actives are over-represented; it also holds similar structures and randomly drawn compounds.
Potency is read from the fitted curve at half-maximal effect.

A short description of the assay: qHTS Assay for Lipid Storage Modulators in Drosophila S3 Cells.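 As to cell number change: cells counted by Cell Tracker Red CMTPX staining in the red channel.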 As to lipid storage change, negative = inhibition: % is scaled to controls: 0 for no effect and ±100 for the full control effect. The conditions noted are these: BODIPY lipid droplet fluorescence, 18-24 h, cells fed with added oleic acid; cell number change: measured here: cell count max response; series mostly up to 46.1 µM; lipid storage change, negative = inhibition: at the top concentration. Summed up:
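Drosophila S3 cells loaded with oleic acid (400 uM, as added) and compounds at several concentrations; lipid droplets imaged by 488-nm laser-scanning cytometry, 500–530 nm intensity and object ratio to cell channel. Percent activity normalized to 20 uM Triacsin C.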
As to `CCc1ccc(N(CC(=O)NC(C)(C)C)C(=O)CCC(=O)Nc2ccccn2)cc1`, the “lipid storage change, negative = inhibition” value is -5.7% (inactive) and the cell number change was 19.3%.
As for `Cc1ccn(CC(=O)N2CCCC(N3CCN(c4cccc(Cl)c4)CC3)C2)n1` (centres undefined), the result was inactive and the cell number change is 14.6%.
As for `CCOc1ccc(CO/N=C/c2c(C)[nH]c(=O)[nH]c2=O)cc1`, the “lipid storage change, negative = inhibition” value was -2.43% (inactive) and the cell number change is 3.8%.
On to `O=C(Nc1nc2ccc(F)cc2s1)c1ccc(N2CCCC2=O)cc1`, for which the “lipid storage change, negative = inhibition” value was -0.195% (inactive) and the cell number change was -14.4%.
For `CCC(C)N1C(=O)S/C(=C/c2ccc(N3CCOCC3)cc2C)C1=O` (centres undefined) the same measures were 11.5% (inactive) and 12.1%.
Taken in the same sequence, the figures for `Cc1ccc(N=c2sc(C)c(C)n2C)cc1` were 24.7% (inactive) and -18.9%.
Regarding `O=C(NC1CC2CCCC(C1)N2C(=O)Nc1ccccc1)c1ccncc1` (centres undefined), the molecule was called inactive and the cell number change stood at 23.5%.
For `O=S(=O)(Nc1cccc(-n2cnnn2)c1)c1cc(Br)ccc1Br`, the Potency is 20.6 µM (active) and the cell number change was -10.7%.
On to `O=C(Oc1ccccc1/C=C\C(=O)c1cc2ccccc2o1)c1ccccc1`, for which the Potency is 14.6 µM (active).
For the molecule `Cn1c(=O)c2sccc2n2c(CCCC(=O)N3CCCCC3)nnc12`, the Potency was 10.3 µM (active) and the cell number change worked out at -19.4%.
Take `Cc1cccc(OCC(=O)Nc2ccc(S(=O)(=O)Nc3cc(C)nc(C)n3)cc2)c1`: the molecule was classed as inactive and the cell number change stood at 13.6%.
Take `CS(=O)(=O)c1ccc(C(=O)NCc2ccccc2F)cc1`: the molecule was classed as inactive and the cell number change is 16.1%.
Turning to `Cc1c(C(=O)N2CCN(C(=O)c3ccccc3)CC2)oc2ccc(F)cc12`, the Potency is 1.84 µM (active) and the cell number change was -15.5%.
Take `Cc1ccc(CSCc2ccc(C(=O)NCCCN3CCOCC3)o2)cc1`: the “lipid storage change, negative = inhibition” value was -1.21% (inactive).
Turning to `CN(C)CCN(Cc1ccccc1)S(=O)(=O)c1ccc(-c2ccc(=O)[nH]n2)s1`, the result was inactive.
Take `COc1ccccc1N1CCN(C(=O)c2ccc(S(=O)(=O)N3CCCCCC3)cc2)CC1`: the “lipid storage change, negative = inhibition” value was -13% (inactive) and the cell number change is -9.51%.
As to `Cc1cccc(C)c1NC(=S)NCCCN1CCCC1=O`, the Potency is 0.461 µM (active) and the cell number change was -0.836%.
As to `COc1ccc(NC(=O)c2cc3n(n2)C(C(F)(F)F)CC(c2ccc4c(c2)OCO4)N3)cc1OC` (centres undefined), the Potency is 16.4 µM (active) and the cell number change was -18.2%.
Regarding `Cc1ccc(S(=O)(=O)N(CC(=O)N2CCC(C)CC2)c2cccc(C)c2)cc1`, the molecule was called inactive.
For `COc1ccc(CNC(=O)[C@H](C)NC(=O)C2CCN(S(=O)(=O)c3ccc(F)cc3)CC2)cc1`, the Potency is 18.4 µM (active) and the cell number change turned out to be 3.44%.
As for `CC(=O)C1=C(O)C(=O)N(CCO)C1c1ccccc1` (centres undefined), the “lipid storage change, negative = inhibition” value was -9.46% (inactive) and the cell number change was 1.42%.
For the molecule `CCCCCn1c(=O)[nH]c2cc(C(=O)N3CCN(C(=O)OCC)CC3)ccc2c1=O`, the Potency is 3.66 µM (active).
As to `O=C(CS(=O)(=O)c1ccccc1)N1CCCCCC1`, the Potency is 14.6 µM (active).
Take `CN(CC(=O)O)S(=O)(=O)c1ccc(F)cc1`: the “lipid storage change, negative = inhibition” value was -2.19% (inactive) and the cell number change was 12.3%.
As to `O=C1CCCN1CCC12CC3CC(CC(C3)C1)C2`, the “lipid storage change, negative = inhibition” value was 6.49% (inactive) and the cell number change turned out to be -8.85%.
Take `Cc1[nH]c2ccccc2c1C(=O)C(=O)N1CCN(C(=O)c2ccco2)CC1`: the outcome was inactive and the cell number change is 27%.
`COc1ccccc1/C=N/OC(=O)c1ccc(F)cc1`: the “lipid storage change, negative = inhibition” value is -0.325% (inactive) and the cell number change was 3.91%.
Taken in the same sequence, the figures for `O=C(O)[C@H]1CCCC[C@H]1C(=O)NCCc1ccccc1` were 19.1% (inactive) and 7.81%.
Regarding `CCOc1ccc(-c2noc(-c3cccnc3)n2)cc1OCC`, the result was inactive and the cell number change was 2.29%.
Turning to `Cc1sc2ncnc(SCC(=O)N3CCOCC3)c2c1C`, the result was inactive and the cell number change was found to be -10.8%.
`O=Cc1c(N2CCN(c3ccccc3)CC2)nc2ccccn2c1=O`: the result was inactive and the cell number change was 2.17%.
Taken in the same sequence, the figures for `CCn1cc(C(=O)NCCCN(CC(C)C)CC(C)C)c(=O)c2cc(S(=O)(=O)N3CCOCC3)ccc21` were “inactive” and 21.3%.
For `CCOC(=O)C(O)(CC(=O)Nc1cc(F)ccc1C)C(F)(F)F` (centres undefined), the “lipid storage change, negative = inhibition” value was 7.55% (inactive) and the cell number change turned out to be 6.77%.
Taken in the same sequence, the figures for `COc1ccc(C2C3=C(CC(C)(C)CC3=O)N(CC(=O)O)C3=C2C(=O)CC(C)(C)C3)cc1OC` were 2.8% (inactive) and -17.9%.
For `COc1ccc2nc(N3CCN(C(=O)c4ccc([N+](=O)[O-])o4)CC3)sc2c1`, the Potency is 4.61 µM (active).
Regarding `CC1CN(c2ccc([N+](=O)[O-])cc2F)CCN1C(=O)c1ccco1` (centres undefined), the “lipid storage change, negative = inhibition” value is 15.3% (inactive) and the cell number change was found to be -3.23%.
With `COc1ccccc1N(CCC#N)C(=O)CSc1nc(-c2ccccc2)cn1N`, the “lipid storage change, negative = inhibition” value is 21.1% (inactive) and the cell number change was -6.12%.
On to `COc1ccc(C2C(C(=O)NCc3ccccn3)c3ccccc3C(=O)N2C)cc1OC` (centres undefined), for which the result was inactive.
As to `COc1ccc2c(c1)c(/C=C/c1cc[n+](C)cc1)cn2C`, the call was inactive.
Take `O=C(C1=C(O)C(=O)N(CCN2CCOCC2)C1c1ccc([N+](=O)[O-])cc1)c1cccs1` (centres undefined): the “lipid storage change, negative = inhibition” value is -23.9% (inactive) and the cell number change was 22.6%.
Regarding `COc1ccc2c3n(nc2c1)CCN=C3c1ccc(Cl)cc1`, the “lipid storage change, negative = inhibition” value was 18.2% (inactive) and the cell number change was 28.7%.
For `Cc1nc2ccccc2c(N)c1C(=O)/C=C/c1ccccc1`, the Potency was 14.6 µM (active) and the cell number change was -20.1%.
As to `C(=N\N1CCN(Cc2ccccc2)CC1)/c1cccnc1`, the “lipid storage change, negative = inhibition” value was 10.3% (inactive) and the cell number change is 3.04%.
For `CCOC(=O)c1c(C)nc2c3ccccc3ccn12`, the outcome was inactive and the cell number change was -20.3%.
For `COc1ccc(/C=C/c2c([N+](=O)[O-])c(=O)n(C)c(=O)n2C)cc1` the same measures were “inactive” and -2.6%.
For `CC(=O)Nc1ccc(S(=O)(=O)NNC(=O)C(=O)NNc2ccccn2)cc1`, the “lipid storage change, negative = inhibition” value is -15.1% (inactive) and the cell number change was -5.03%.
`Fc1ccccc1OCCCCN1CCCCC1`: the “lipid storage change, negative = inhibition” value was -16.9% (inactive) and the cell number change is 6.04%.
For `Cc1cc(C(=O)NN=C2C3CC4CC(C3)CC2C4)c2ccccc2n1` the same measures were -6.2% (inactive) and -7.65%.
For the molecule `O=C(NCc1ccc(Cl)cc1)N1CCN(S(=O)(=O)c2ccccc2)CC1`, the “lipid storage change, negative = inhibition” value is -6.54% (inactive) and the cell number change turned out to be 17.1%.

These data come from PubChem BioAssay AID2685 (National Center for Advancing Translational Sciences (NCATS), 2010).
